Measurements reported in the supplement of paper PMC7156485.
± gives the standard deviation of the averaged measurements.

These compounds were tested on TDF (assay: cell number relative to DMSO (% of DMSO); higher = more cells (less growth inhibition / toxicity)). Details: concentration: 10 µM; 24 h.
Outline: (§1)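 H1.0 nuclear intensity or cell number is expressed as percent of the plate control, with the median of replicates taken. HCC1569 and TDF cells were treated with compounds at 10 µM for 24 h at 37 °C, in triplicate, then fixed and immunostained for H1.0 with DAPI as a nuclear stain. HCC1569 values were smoothed to correct for positional effects.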
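For H1.0 immunofluorescence intensity relative to DMSO in this document: TDF is a line of transformed human dermal fibroblasts of mesenchymal origin.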
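For cell number relative to DMSO in this document: TDF denotes transformed human dermal fibroblasts of mesenchymal origin.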

Structure (SMILES) | cell number
CN(CCOc1ccc(CC2SC(=O)NC2=O)cc1)c1ccccn1.O=C(O)C=CC(=O)O (stereo not given) [Rosiglitazone maleate] | 113
CC(C)C(CO)Nc1nc(Nc2ccc(C(=O)O)c(Cl)c2)c2ncn(C(C)C)c2n1 (stereo not given) | 112
CCCOC(=O)c1c(-c2ccccc2)nc(CC)c(C(=O)SCC)c1CCC | 90.7
CCN(CC)CCOC(=O)c1cc(Cl)c(N)cc1OC.Cl [SDZ-205,557 hydrochloride] | 98.8
CC(C)C[C@H](NC(=O)C(O)[C@H](N)Cc1ccc([N+](=O)[O-])cc1)C(=O)O.Cl (stereo not given in full) | 104
CCCCCC=CCC=CCCCCCCCC(=O)O [9(E),12(E)-Octadecadienoic acid] | 107
O=C1Nc2cc(Br)ccc2C1=C1N=c2ccccc2=C1NO [(2'Z,3'E)-6-Bromoindirubin-3'-oxime] | 61.4
CCCCCCC=CCCCCCCCCC(=O)O [10(Z)-Heptadecenoic acid] | 95.4
O=C(O)c1ccccc1Nc1cccc(OCc2ccc3ccccc3n2)c1 | 97.2
Cl.O[C@H](c1cc(C(F)(F)F)nc2c(C(F)(F)F)cccc12)[C@@H]1CCCCN1 | 56.7
CC(=O)SCC[N+](C)(C)C.[Cl-] [Acetylthiocholine chloride] | 111
Oc1cc(O)c2c(c1)OC(c1ccc(O)c(O)c1)C(O)C2 (single isomer, unassigned; (+)) [(+)-Catechine] | 105
CC1(NC2=NS(=O)(=O)c3sc(Cl)cc3N2)CC1 | 90.6
CCC=CCC=CCC=CCC=CC=CC(O)CCCC(=O)O (racemic) | 94.7
Cl.Cn1ccc2cc3c(cc21)CCN3C(=O)Nc1cccnc1 | 112
CCNC(=O)N1CCN(CCCC(c2ccc(F)cc2)c2ccc(F)cc2)CC1.Cl [Amperozide hydrochloride] | 95.8
Cc1cn2cc(C(=O)N(C)CCO)cc(N[C@@H]3CCOc4cccc(C)c43)c2n1 | 104
COc1cc(Oc2ccnc3cc(OC)c(OC)cc23)ccc1NC(=O)NC(C)c1nccs1 (stereo not given) | 47
N[C@@H](Cc1ccc(F)cc1)C(=O)O [p-Fluoro-L-phenylalanine] | 102
NC(N)=NC(N)=Nc1ccccc1 [1-Phenylbiguanide] | 114

Structure (SMILES) | cell number
COC(=O)C1C(O)CCC2CN3CCc4c([nH]c5ccccc45)C3CC21.Cl (stereo not given) | 107 ± 3.6
CC1CN(S(=O)(=O)c2cccc3cnccc23)CCN1.Cl.Cl (stereo not given) | 109
CC(NC(=O)C(C#N)=Cc1ccc(O)c(O)c1)c1ccccc1 (stereo not given) [Tyrphostin AG 835] | 87.3
CCCCCC#CCC#CCC#CCC#CCCCC(=O)O | 96.2
CC(C)CCNC(=O)C(CC(C)C)NC(=O)C1OC1C(=O)O (stereo not given) | 96.1
COc1ccccc1OCCNCC(O)COc1cccc2[nH]c3ccccc3c12 (stereo not given) [Carvedilol] | 104 ± 4.5
CNC1C(O)C(NC)C2OC3(O)C(=O)CC(C)OC3OC2C1O (stereo not given) [Spectinomycin] | 98
CC1OC(OCC2OC(Oc3c(-c4ccc(O)c(O)c4)oc4cc(O)cc(O)c4c3=O)C(O)C(O)C2O)C(O)C(O)C1O (stereo not given) [Rutin] | 102
CCCCCCC=CC=CCCCCCCCC(=O)O [9(Z), 11(Z)-octadecadienoic acid] | 108
CN1C(=O)CC(C(=O)O)C1c1cccnc1 (stereo not drawn) [Trans-4-Cotininecarboxylic acid] | 100
CN(C)CCCN1c2ccccc2Sc2ccccc21.Cl [Promazine hydrochloride] | 107
CC1=CC(=O)C2=C(C)CCC3C(C)C(=O)OC3C12 (stereo not given) [Leucomisine] | 111
CCCCCC=CCC=CC=CC(O)CC=CCCCC(=O)O (stereo not given) | 99.8
CC(C)CC(NC(=O)C1OC1C(=O)O)C(=O)NCCCCN=C(N)N (stereo not given) | 96.3 ± 6.9
CC(CN1c2ccccc2Sc2ccccc21)N(C)C.Cl (stereo not given) | 105
Cl.Cl.Fc1ccc(C(c2ccc(F)cc2)N2CCN(CC=Cc3ccccc3)CC2)cc1 [Flunarizine dihydrochloride] | 110
COc1nccc(-c2c(-c3ccc(F)cc3)ncn2C2CCNCC2)n1 | 104
CCCCCCCCCCCCCCCCCC(=O)OC(CC(=O)O)C[N+](C)(C)C.[Cl-] (racemic) [DL-Stearoylcarnitine chloride] | 84.3
Cc1ccc(-c2ncc(Cl)cc2-c2ccc(S(C)(=O)=O)cc2)cn1 [Etoricoxib] | 97.1
O=C(NC(NC(=S)Nc1ccc(F)c([N+](=O)[O-])c1)C(Cl)(Cl)Cl)C(c1ccccc1)c1ccccc1 (stereo not given) | 58.3

What follows are compounds tested on TDF (assay: H1.0 immunofluorescence intensity relative to DMSO (% of DMSO); higher = stronger H1.0 induction, active = 120 or more). Details: concentration: 10 µM; 24 h.
Outline: as §1

Structure (SMILES) | H1.0 immunofluorescence intensity
CN(CCOc1ccc(CC2SC(=O)NC2=O)cc1)c1ccccn1.O=C(O)C=CC(=O)O (stereo not given) [Rosiglitazone maleate] | 92.5 (inactive)
CC(C)C(CO)Nc1nc(Nc2ccc(C(=O)O)c(Cl)c2)c2ncn(C(C)C)c2n1 (stereo not given) | 96.7 (inactive)
CCCOC(=O)c1c(-c2ccccc2)nc(CC)c(C(=O)SCC)c1CCC | 93.7 (inactive)
CCN(CC)CCOC(=O)c1cc(Cl)c(N)cc1OC.Cl [SDZ-205,557 hydrochloride] | 85.4 (inactive)
CC(C)C[C@H](NC(=O)C(O)[C@H](N)Cc1ccc([N+](=O)[O-])cc1)C(=O)O.Cl (stereo not given in full) | 95.3 (inactive)
CCCCCC=CCC=CCCCCCCCC(=O)O [9(E),12(E)-Octadecadienoic acid] | 100 (inactive)
O=C1Nc2cc(Br)ccc2C1=C1N=c2ccccc2=C1NO [(2'Z,3'E)-6-Bromoindirubin-3'-oxime] | 118 (inactive)
CCCCCCC=CCCCCCCCCC(=O)O [10(Z)-Heptadecenoic acid] | 101 (inactive)
O=C(O)c1ccccc1Nc1cccc(OCc2ccc3ccccc3n2)c1 | 91.5 (inactive)
Cl.O[C@H](c1cc(C(F)(F)F)nc2c(C(F)(F)F)cccc12)[C@@H]1CCCCN1 | 131 (active)
CC(=O)SCC[N+](C)(C)C.[Cl-] [Acetylthiocholine chloride] | 89.2 (inactive)
Oc1cc(O)c2c(c1)OC(c1ccc(O)c(O)c1)C(O)C2 (single isomer, unassigned; (+)) [(+)-Catechine] | 91.8 (inactive)
CC1(NC2=NS(=O)(=O)c3sc(Cl)cc3N2)CC1 | 96.1 (inactive)
CCC=CCC=CCC=CCC=CC=CC(O)CCCC(=O)O (racemic) | 103 (inactive)
Cl.Cn1ccc2cc3c(cc21)CCN3C(=O)Nc1cccnc1 | 87.9 (inactive)
CCNC(=O)N1CCN(CCCC(c2ccc(F)cc2)c2ccc(F)cc2)CC1.Cl [Amperozide hydrochloride] | 97 (inactive)
Cc1cn2cc(C(=O)N(C)CCO)cc(N[C@@H]3CCOc4cccc(C)c43)c2n1 | 94 (inactive)
COc1cc(Oc2ccnc3cc(OC)c(OC)cc23)ccc1NC(=O)NC(C)c1nccs1 (stereo not given) | 99.9 (inactive)
N[C@@H](Cc1ccc(F)cc1)C(=O)O [p-Fluoro-L-phenylalanine] | 93.4 (inactive)
NC(N)=NC(N)=Nc1ccccc1 [1-Phenylbiguanide] | 89.2 (inactive)

Structure (SMILES) | H1.0 immunofluorescence intensity
COC(=O)C1C(O)CCC2CN3CCc4c([nH]c5ccccc45)C3CC21.Cl (stereo not given) | 91.2 (inactive)
CC1CN(S(=O)(=O)c2cccc3cnccc23)CCN1.Cl.Cl (stereo not given) | 86.2 (inactive)
CC(NC(=O)C(C#N)=Cc1ccc(O)c(O)c1)c1ccccc1 (stereo not given) [Tyrphostin AG 835] | 75 (inactive)
CCCCCC#CCC#CCC#CCC#CCCCC(=O)O | 98.2 (inactive)
CC(C)CCNC(=O)C(CC(C)C)NC(=O)C1OC1C(=O)O (stereo not given) | 100 (inactive)
COc1ccccc1OCCNCC(O)COc1cccc2[nH]c3ccccc3c12 (stereo not given) [Carvedilol] | 99.3 (inactive)
CNC1C(O)C(NC)C2OC3(O)C(=O)CC(C)OC3OC2C1O (stereo not given) [Spectinomycin] | 97 (inactive)
CC1OC(OCC2OC(Oc3c(-c4ccc(O)c(O)c4)oc4cc(O)cc(O)c4c3=O)C(O)C(O)C2O)C(O)C(O)C1O (stereo not given) [Rutin] | 91.6 (inactive)
CCCCCCC=CC=CCCCCCCCC(=O)O [9(Z), 11(Z)-octadecadienoic acid] | 107 (inactive)
CN1C(=O)CC(C(=O)O)C1c1cccnc1 (stereo not drawn) [Trans-4-Cotininecarboxylic acid] | 93.3 (inactive)
CN(C)CCCN1c2ccccc2Sc2ccccc21.Cl [Promazine hydrochloride] | 118 (inactive)
CC1=CC(=O)C2=C(C)CCC3C(C)C(=O)OC3C12 (stereo not given) [Leucomisine] | 96.5 (inactive)
CCCCCC=CCC=CC=CC(O)CC=CCCCC(=O)O (stereo not given) | 97.3 (inactive)
CC(C)CC(NC(=O)C1OC1C(=O)O)C(=O)NCCCCN=C(N)N (stereo not given) | 97.7 (inactive)
CC(CN1c2ccccc2Sc2ccccc21)N(C)C.Cl (stereo not given) | 110 (inactive)
Cl.Cl.Fc1ccc(C(c2ccc(F)cc2)N2CCN(CC=Cc3ccccc3)CC2)cc1 [Flunarizine dihydrochloride] | 89.1 (inactive)
COc1nccc(-c2c(-c3ccc(F)cc3)ncn2C2CCNCC2)n1 | 84.3 (inactive)
CCCCCCCCCCCCCCCCCC(=O)OC(CC(=O)O)C[N+](C)(C)C.[Cl-] (racemic) [DL-Stearoylcarnitine chloride] | 136 (active)
Cc1ccc(-c2ncc(Cl)cc2-c2ccc(S(C)(=O)=O)cc2)cn1 [Etoricoxib] | 101 (inactive)
O=C(NC(NC(=S)Nc1ccc(F)c([N+](=O)[O-])c1)C(Cl)(Cl)Cl)C(c1ccccc1)c1ccccc1 (stereo not given) | 108 (inactive)
